Compounds with a hit are over-represented: about 2.3% of the library has one in this group of screens.
Mcl1-Bid inh = Mcl-1/Bid binding inhibitors, primary screen, biochemical, TR-FRET, 1536-well; Induced myeloid leukemia cell differentiation protein Mcl-1 (Homo sapiens), Q07820; TR-FRET Mcl-1/Bid-Dy647 peptide binding; AID 1021, 2008; inhibition, % at 21.7 µM; 0.97% of 220,000 active;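 active = compounds that cut the binding signal by more than half at the single screening dose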;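 note: His-tagged Mcl-1 with europium anti-His antibody binding Bid BH3 peptide; 0% = Mcl-1 plus peptide wells and 100% = peptide-only wells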
Target sequence (Q07820 whole entry, looked up): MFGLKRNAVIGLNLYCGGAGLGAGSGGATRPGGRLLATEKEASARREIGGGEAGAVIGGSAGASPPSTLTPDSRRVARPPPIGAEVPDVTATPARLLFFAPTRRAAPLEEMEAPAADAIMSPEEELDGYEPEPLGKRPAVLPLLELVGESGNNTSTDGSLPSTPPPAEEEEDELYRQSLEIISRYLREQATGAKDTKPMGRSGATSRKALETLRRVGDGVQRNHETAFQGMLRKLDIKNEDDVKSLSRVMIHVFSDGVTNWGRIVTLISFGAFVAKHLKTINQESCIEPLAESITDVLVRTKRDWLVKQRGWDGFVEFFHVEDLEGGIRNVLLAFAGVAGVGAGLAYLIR
BCLXL inh = inhibitors of human Bcl-xL, primary screen, biochemical, fluorescence polarization, HTS | Bcl-2-like protein 1 (Homo sapiens), Q07817 | GST-Bcl-xL / FITC-Bim BH3 peptide fluorescence polarization | inhibition, % at 10.9 µM | 0.7% of 320,000 active | AID 2129, 2009;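 active = inhibition above the mean of all tested compounds plus 3 SD, cutoff set per campaign, cut at about 30% in these data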;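 note: 0% = DMSO wells and 100% = unlabeled Bim-BH3 peptide competitor; inhibitors lower millipolarization by displacing the labeled peptide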
Target sequence (Q07817 whole entry, looked up): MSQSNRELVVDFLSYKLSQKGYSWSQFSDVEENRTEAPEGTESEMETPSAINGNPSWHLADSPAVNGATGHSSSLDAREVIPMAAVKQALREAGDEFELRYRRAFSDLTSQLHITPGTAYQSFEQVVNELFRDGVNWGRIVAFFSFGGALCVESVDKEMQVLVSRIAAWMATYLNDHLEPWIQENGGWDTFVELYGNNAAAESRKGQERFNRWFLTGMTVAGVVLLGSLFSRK
GLD-1 TGE inh = GLD-1/TGE RNA complex disruptors, primary screen, biochemical, fluorescence polarization; Female germline-specific tumor suppressor gld-1 (Caenorhabditis elegans), Q17339; purified GLD-1 + fluorescein TGE RNA; inhibition, % at 5.96 µM; 0.44% of 320,000 active;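 active = percent inhibition above a per-plate cutoff, the plate mean of test compounds plus 3 SD, cut at about 30% in these data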;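 note: 0% = DMSO wells with GLD-1 and probe and 100% = wells lacking GLD-1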
Mcl1-Noxa inh = Mcl-1/Noxa binding inhibitors, primary screen, biochemical, TR-FRET, 1536-well; inhibition, % at 21.7 µM; 1.5% of 220,000 active; TR-FRET Mcl-1/Noxa peptide binding, 2 h;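 active = compounds that cut the protein-peptide binding signal by more than 50% relative to plate controls in a single-dose test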;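 note: His-tagged Mcl-1 with rhodamine Noxa BH3 peptide and terbium anti-His antibody; 0% = Mcl-1 plus Noxa peptide wells and 100% = peptide-only wells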
MCL1 BIM primary = inhibitors of MCL1 binding to BIM-BH3, primary screen, biochemical, fluorescence polarization; Induced myeloid leukemia cell differentiation protein Mcl-1 (Homo sapiens), Q07820; 0.68% of 320,000 active; inhibition, % at 10.9 µM; GST-MCL1 / FITC-Bim-BH3 fluorescence polarization;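 active = inhibition above the mean inhibition of all tested compounds plus 3 SD, set per campaign, cut at about 40% in these data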;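 note: 0% = DMSO wells and 100% = unlabeled Bim-BH3 peptide control; higher means more loss of mP so more displacement of Bim peptide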
Bim-Mcl-1 = inhibitors of Bim peptide binding to Mcl-1, primary screen, biochemical, bead-based flow cytometry, multiplex; Bim peptide-Mcl-1 binding; Induced myeloid leukemia cell differentiation protein Mcl-1 (Homo sapiens), Q07820; 0.1% of 190,000 active; inhibition, % at 10 µM; AID 1009, 2008; in the data active = inhibition above about 40%;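 note: 0% = no compound tracer wells and 100% = peptide blocker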
An asterisk follows results filed as active; nt = no result given.

SMILES | Mcl1-Bid inh | BCLXL inh | GLD-1 TGE inh | Mcl1-Noxa inh | MCL1 BIM primary | Bim-Mcl-1
CCCc1cc(=O)n2[nH]c(-c3ccc(Cl)cc3)cc2n1 | nt | 0 | 4 | nt | 1 | nt
COc1ccccc1CNC(=O)c1cnccn1 | -53 | 7 | 10 | 68* | 18 | 2
Cc1nc(=S)c2ccccc2[nH]1 | 5 | -2 | -7 | 16 | 0 | 33
Cc1cccc(-n2c(O)c(C=Nc3ccccc3O)c3ccccc3c2=O)n1 | -109 | 10 | -15 | 24 | 2 | nt
O=C(CN1C(=O)COc2ccccc21)N(Cc1ccc2c(c1)OCO2)CC1CCCO1 (stereo unspecified) | 100* | 6 | 8 | -3 | 12 | -4
O=C(NCC1CCCN1S(=O)(=O)c1cccs1)c1ccc(F)c(F)c1 (stereo unspecified) | nt | 1 | -3 | nt | -4 | nt
CCN(c1ccc(NC(=O)COC(=O)CCc2cc(OC)c(OC)c(OC)c2)cc1)C(C)C | -11 | nt | nt | 59* | nt | -6
Nc1cc([N+](=O)[O-])ccc1Nc1ccc(O)cc1 | -234 | 6 | 2 | 72* | 24 | nt
COC(=O)CCC(=O)Nc1nccs1 | -8 | 1 | 5 | 15 | 1 | 0
Cc1cc(=O)c2cc3nc(-c4cccnc4)oc3c(Br)c2o1 | -52 | 12 | 2 | 54* | 38 | nt
O=S(=O)(c1ccc2c(c1)CCCN2)N1CCCC1 | nt | 6 | 5 | nt | 11 | nt
COC(=O)c1ccc(-n2c(C)ccc2-c2ccccc2)cc1 | -28 | -4 | -3 | 0 | -11 | 0
O=C(NCCO)Nc1ccc2nsnc2c1 | 5 | 6 | -6 | -13 | 2 | 4
CSc1nc(SCC(=O)NCc2ccco2)c2c3c(sc2n1)CN(C)CC3 | 34 | 26 | 3 | 84* | 30 | 2
Cc1ccc2nc(N3CCC(C(=O)O)CC3)nc(-c3ccccc3)c2c1 | 6 | 9 | 0 | 7 | 5 | -1
Cc1ccc(CN(C)C(=O)CCc2nc3sc4c(c3c(=O)[nH]2)CCCC4)o1 | nt | 3 | -6 | nt | 9 | nt
CCOc1ccc(NC(=O)N(CCN2CCOCC2)Cc2ccc3c(c2)CCCN3CC)cc1 | -86 | 11 | -1 | 78* | 12 | -2
COc1ccccc1Nc1nc(-c2cccc(N3C(=O)c4ccccc4C3=O)c2)cs1 | -38 | 3 | 3 | 20 | -3 | -2
CCOC(=O)C(=CNNc1cccc(Cl)c1)C(=O)OCC | -30 | 8 | 7 | 52* | -2 | nt
COc1ccc(C(=O)C2C(c3ccc(-c4ccccc4[N+](=O)[O-])o3)NC(=O)NC2(O)C(F)(F)F)cc1 (stereo unspecified) | 10 | 3 | 10 | 57* | 6 | -4
CCOC(=O)C1=C(CSc2nc(CC)c(C)cc2C#N)OC(N)=C(C#N)C1c1ccccc1 (stereo unspecified) | -2 | 2 | -24 | 3 | -4 | -1
Cc1ccc(/C=C2\Oc3c(ccc(O)c3CN3CCN(C)CC3)C2=O)cc1 | 0 | 46* | 4 | -13 | 42* | 0
CC(=O)Oc1ccc(C(=O)[C@H]2[C@H]3C(=O)N(c4ccc(C)cc4)C(=O)[C@H]3[C@@H]3C=CC=NN32)cc1 | -49 | 29 | 38* | 13 | 25 | 1
O=c1c(O)c(-c2ccc(O)cc2O)oc2cc(O)cc(O)c12 | -42 | nt | nt | 103* | nt | 3
CCCCCn1c(C)c2c(OCC)cccc(=O)c2c1C | -96 | 8 | 4 | 12 | 10 | nt
SMILES | Mcl1-Bid inh | BCLXL inh | GLD-1 TGE inh | Mcl1-Noxa inh | MCL1 BIM primary | Bim-Mcl-1
CCC(=O)Nc1ccc2c(c1)nc1n2CCN(C2CCCCC2)C1 | -60 | 16 | 7 | 26 | 22 | 1
O=C1C2C3C=CC(CC3)C2C(=O)N1c1ccc(Br)cc1[N+](=O)[O-] (stereo unspecified) | nt | 1 | -4 | nt | -1 | nt
CCOC(=O)C(Cc1ccccc1)C(=O)Nc1cccc(C)c1 (stereo unspecified) | -15 | 2 | 14 | -8 | 10 | -2
Cc1cc(NS(=O)(=O)c2ccc(Nc3nc(-c4ccc(C)c(C)c4)cs3)cc2)no1 | 9 | 1 | 6 | 39 | -3 | -1
COc1ccc(N=C2NC(=O)/C(=C/C=C/c3ccccc3)S2)cc1 | -19 | 10 | 0 | -12 | 4 | nt
COc1cc2c(cc1OC)C1=C(C#N)CCC(=NC(=O)c3ccc(Cl)cc3)N1CC2 | -8 | 1 | 0 | 0 | -1 | -3
N#C/C(C(=O)c1ccccc1)=C1/SC=C(N)N1c1ccccc1 | 15 | nt | nt | 55* | nt | -3
O=C1CN(C(=O)CNCc2ccccc2)c2ccccc2N1 | 69* | -5 | -4 | 44 | -3 | nt
CCOC(=O)[C@H]1[C@H]2COc3ccccc3[C@@H]2N2C(=O)CN(Cc3ccc(C)cc3)C(=O)[C@@]12C | nt | nt | 91* | nt | nt | nt
Cc1cc(-n2cnc(-c3cn[nH]c3C)n2)no1 | 2 | 6 | 5 | -15 | 8 | nt
CCCOc1ccc(N2C(=O)CC(N(CCc3ccc(OC)cc3)C(=O)/C=C/C(=O)O)C2=O)cc1 (stereo unspecified) | -10 | 6 | 4 | -2 | 7 | 0
COc1ccc(-c2nc3oc4cc(OC)ccc4c(=O)c3c(=O)n2Cc2ccco2)cc1 | 28 | 10 | 10 | 52* | 6 | -5
O=C(O)COc1ccc(/C=N/NC(=O)c2ccc(-c3csc(Nc4ccc(Cl)cc4)n3)cc2)cc1 | 95* | nt | nt | 88* | nt | nt
COc1ccc(N=C2S/C(=C\c3ccc(OC(C)C(=O)O)c(OC)c3)C(=O)N2CCc2c[nH]c3ccccc23)cc1 (stereo unspecified) | -16 | nt | nt | 82* | nt | 2
Cc1nnc(N2C(=O)C(O)=C(C(=O)c3ccco3)C2c2ccc(C(C)(C)C)cc2)s1 (stereo unspecified) | -19 | 33* | 32* | 3 | 31 | 0
CCOc1ccc(-n2c(SCC(=O)Nc3ccc(CC)cc3)nc3n[nH]c(C)c3c2=N)cc1 | 59* | 3 | 7 | 59* | 0 | 2
COc1ccccc1/C=N/NC(=O)CNC(=O)c1ccc(S(=O)(=O)N2CCCC2)cc1 | 0 | 1 | -1 | -2 | -2 | 6
Cc1ccsc1CNCC(O)c1ccccc1 (stereo unspecified) | nt | 4 | 6 | nt | -3 | nt
O=C1CN(C(=O)c2ccc(Br)o2)C(c2ccccc2)c2cc(F)ccc2N1 (stereo unspecified) | -14 | 5 | -3 | 1 | 0 | -4
O=C(O)C1CCCCC1C(=O)NCc1ccncc1 (stereo unspecified) | 4 | 4 | 6 | 15 | 15 | -5
COc1cc(CCC(=O)OCC(=O)Nc2ccc(F)c(F)c2)cc(OC)c1OC | nt | 1 | 4 | nt | -1 | nt
N#Cc1cc(-c2ccccc2)nn1-c1ccccc1 | 27 | 45* | -2 | 97* | 43* | 5
FC(F)(F)c1ccc(Cl)c(NC(=S)N/N=C/c2ccccc2Cl)c1 | -4 | 5 | 1 | 15 | 5 | nt
NNc1nc(-c2ccccc2)cs1 | 83* | 10 | -2 | 4 | 5 | -7
COc1cccc(NS(=O)(=O)c2ccc(S(=O)(=O)N3CCOCC3)cc2)c1 | -5 | 1 | -5 | -3 | -1 | 0

High-throughput results as filed in PubChem BioAssay.
